Data published in PMC4552634, “A New Set of Chemical Starting Points with Plasmodium falciparum Transmission-Blocking Potential for Antimalarial Drug Discovery” (PLoS ONE, 2015).
Hit rate of the full screen: of about 13,000 compounds, about 3,200 (25%) showed an effect of 50% or more. Some of the results follow.

test system: P. falciparum stage V gametocytes; set-up: BacTiter-Glo ATP luminescence viability of purified stage V gametocytes in 384-well plates, per cent inhibition versus DMSO; conditions: 48 h, 5 µM; inhibitor

Row | Compound | % Inhibition [%]
1 | CN(C)c1nc2cc(-n3cnc4cc(-c5ccc(Cl)cc5)sc4c3=O)ccc2n1CCCN1CCCC1 [TCMDC-138922] | 42.12
2 | CCOc1ccc(C(C)NC(=O)Nc2ccccc2)cc1OCC (stereo not drawn) [TCMDC-123556] | 52.41
3 | CCOc1cc(C(=O)NC2CCN(Cc3ccccc3)CC2)ccc1-c1nc2cc(Cl)c(Cl)cc2[nH]1 [TCMDC-140080] | -6.754
4 | O=C(NCCc1ccccc1)N(Cc1cccc(-c2ccc(CNC3CCCC3)cc2)c1)C1CCN(Cc2ccccc2)CC1 [TCMDC-140618] | 99.39
5 | CC(C)Cn1c(Sc2ccc(C#N)c([N+](=O)[O-])c2)nnc1-c1ccccc1Cl [TCMDC-135609] | 54.29
6 | CCC[C@@H]([C@@H](CC(C)C)C(=O)N[C@H](C(=O)Nc1nccs1)C(C)(C)SCCNC(=O)OCC)N(O)C=O [TCMDC-137761] | 30.89
7 | N#Cc1ccc(C(=O)NC2CCN(CCCCCNC(=O)/C=C/c3ccc(Cl)c(Cl)c3)CC2)cc1 [TCMDC-135837] | 78.66
8 | CCn1cc2c3c(cc(C(=O)N[C@@H](Cc4ccccc4)[C@H](O)CNC4CCOCC4)cc31)N(C)S(=O)(=O)CC2 [TCMDC-135785] | -5.565
9 | COc1ccc(-c2nc(-c3ccc([N+](=O)[O-])cc3)no2)cc1OC [TCMDC-125731] | 16.37
10 | COc1ccc(CNC2Cc3ccccc3C2)cc1-c1ccc(OC)c(S(=O)(=O)NCCN2CCCC2)c1 [TCMDC-132251] | 107.6
11 | O=C(Nc1ccc(-c2cccc(-c3nc4ccc(C(F)(F)F)cc4[nH]3)c2)cc1)c1ccoc1 [TCMDC-136845] | 54.13
12 | CC(=O)Nc1ccc(CN2CCc3ccc(NS(=O)(=O)c4cccc(OCc5ccc(Cl)cc5)c4)cc3CC2)s1 [TCMDC-132327] | 4.938
13 | COc1ccc(C(=O)N2CCC(C(=O)NC(C)c3ccc(-n4ccnc4)cc3)CC2)c2ccccc12 (stereo not drawn) [TCMDC-124603] | -15.82
14 | CCCCCN1CCCC1CNS(=O)(=O)c1cccc(C(=O)Nc2cccc(C(F)(F)F)c2)c1 (stereo not drawn) [TCMDC-133686] | -82.32
15 | Cc1cccc2[nH]c(-c3ccc(-c4ccc(NC(=O)C(C)CN(C)C)cc4)cc3)nc12 (centres unmarked) [TCMDC-137105] | -73.49
16 | O=S(=O)(Nc1cccc(CCN2CCCCC2CCN2CCCC2)c1)c1cccc2ccccc12 (stereo not drawn) [TCMDC-134092] | 40.53
17 | CN(C)Cc1ccc(-c2ccc3c(Nc4ccc(Oc5ccccc5)cc4)ccnc3c2)o1 [TCMDC-138401] | -9.57
18 | COc1cc(NC(=O)c2cccs2)c(C(=O)NCc2ccc(C)cc2)cc1OC [TCMDC-125007] | 20.88
19 | N#Cc1cccc(Nc2ncc3c(-c4cccc(NC(=O)Cc5cccc(Cl)c5)c4)c[nH]c3n2)c1 [TCMDC-134682] | 19.68
20 | CCOc1cc(C(=O)NCc2ccc(Cl)c(Cl)c2)ccc1-c1nc2ccc(Cl)cc2[nH]1 [TCMDC-140903] | 96.39
21 | CC(=O)Nc1ccc2[nH]cc(C3CCN(CC4CCC(NC(=O)/C=C/c5ccc(Cl)c(Cl)c5)CC4)CC3)c2n1 (centres unmarked) [TCMDC-140114] | 6.04
22 | Cc1ccccc1Oc1ccc(Nc2ccnc(Nc3cccc(C(N)=O)c3)n2)cc1C(F)(F)F [TCMDC-138601] | 1.674
23 | O=C(Nc1cccc(C(F)(F)F)c1)c1cccc(S(=O)(=O)NC2CCN(CC3CCCCC3)C2)c1 (stereo not drawn) [TCMDC-132487] | 9.75

Row | Compound | % Inhibition [%]
24 | COCCN1CCN(Cc2ccc(-c3cccc(-c4nc5ccccc5[nH]4)c3)cc2)CC1 [TCMDC-132559] | 86.66
25 | Cc1ccc(-c2nc(Nc3ccncc3)c3ccccc3n2)s1 [TCMDC-134482] | 16.52
26 | Oc1c(C(Nc2ccccn2)c2ccco2)cc(Cl)c2cccnc12 (stereo not drawn) [TCMDC-125324] | 60.61
27 | O=C(NC1CCCCN(Cc2ccccc2O)C1)c1ccc(-c2ccccc2)cc1 (centres unmarked) [TCMDC-141746] | 61.29
28 | COc1ccc(-c2cccc(NC(=O)c3cccc(Cl)c3)c2)cc1CN1CCC(O)CC1 [TCMDC-132618] | 87.3
29 | O=C(Nc1ccc(OC2CCN(Cc3ccc(F)cc3)CC2)c(Cl)c1)c1ccsc1 [TCMDC-133745] | -5.727
30 | CCc1ccc(C(=O)Nc2cccc(CN3CCCN(Cc4ccc(O)cc4)CC3)c2)cc1 [TCMDC-141884] | 21.35
31 | COc1ccc(-c2cccc(NC(=O)c3cccc(C#N)c3)c2)cc1CN1CCC(O)CC1 [TCMDC-132626] | 84.74
32 | Cc1nc2nc(N)nc(N)c2c(C)c1Cc1ccc(C(N)=O)cc1 [TCMDC-137641] | 15.14
33 | CNC(=O)c1ccc2nc(C3CC3)n(CC3CCN(S(=O)(=O)c4cccc(Cl)c4)CC3)c2c1 [TCMDC-136189] | 88.15
34 | CCNc1cc(C)nc(Nc2ccc(NS(=O)(=O)c3cc(OC)ccc3OC)cc2)n1 [TCMDC-124953] | -19.07
35 | FC(F)(F)COc1ccc2ccccc2c1CCNCCCCNCCc1c(OCC(F)(F)F)ccc2ccccc12 [TCMDC-137317] | 103.9
36 | Cc1ccc(Cn2cnc(N3CC(C)NC(C)C3)cc2=O)cc1NC(=O)Nc1ccc(-c2ccccc2)cc1 (stereo not drawn) [TCMDC-133371] | 24.76
37 | O=C(NCc1ccc(Cl)c(Cl)c1)c1ccc(-c2nc3ccc(Cl)cc3[nH]2)cc1 [TCMDC-140441] | 19.73
38 | CCN1CCN(C(=O)NC(C(=O)N2CCCC(COc3ccc(Cc4ccccc4)cc3)C2)c2cccs2)C(=O)C1=O (centres unmarked) [TCMDC-139273] | 35.06
39 | O=C(NCCCN1CCN(c2cccc(Cl)c2)CC1)c1ccc(-c2nc3cc(Cl)c(Cl)cc3[nH]2)c(F)c1 [TCMDC-140084] | -21.33
40 | COC(=O)c1ccc(CCC(C)NCC(O)c2cccc(C(F)(F)F)c2)cc1 (stereo not drawn) [TCMDC-131440] | 17.3
41 | Cc1cc(N[C@@H](Cc2ccccc2)C(=O)NCc2cccc(F)c2)nc(NCCc2ccccc2)n1 [TCMDC-134773] | 75.65
42 | Cc1nnsc1C(=O)Nc1cccc(-c2ccc(-c3nc4ccccc4[nH]3)s2)c1 [TCMDC-137079] | 9.217
43 | CCc1c[nH]c2c(N3CCCS3(=O)=O)cc(C(=O)N[C@@H](Cc3ccccc3)[C@H](O)CNC(C)(C)CCCC(C)C)cc12 [TCMDC-135168] | 100.1
44 | CC(O)C1CCCCN1C(=O)c1cccc(-c2cccc(-c3nc4cc(C(F)(F)F)ccc4[nH]3)c2)c1 (centres unmarked) [TCMDC-132335] | 13.24
45 | C[C@H](NC(=O)c1c(CN2CCN(C(=O)C(C)(C)C)CC2)c(-c2cccs2)nc2ccccc12)C1CCCCC1 [TCMDC-141723] | -7.5
46 | NS(=O)(=O)c1cccc(Nc2nc(N[C@@H]3CCNC3)nc3cc[nH]c(=O)c23)c1 [TCMDC-135057] | -11.44

Row | Compound | % Inhibition [%]
47 | COc1cc(F)c2nccc([C@@H](O)CN3CCC(NCc4ccc5c(n4)NC(=O)CS5)C(F)C3)c2c1 (stereo partly drawn) [TCMDC-141805] | -13.4
48 | CC(=O)Oc1cc(C)ccc1C1CCN(CCCCNC(=O)c2ccc(-c3ccc(C(F)(F)F)cc3)cc2)CC1 [TCMDC-138626] | 28.6
49 | COc1ccc(Nc2nc(N/N=C/c3ccc(-c4ccc([N+](=O)[O-])cc4)o3)nc(Nc3ccccc3)n2)cc1 [TCMDC-124187] | 17.9
50 | O=C(NCC1CCC(C(=O)NC2CCCc3ccccc32)CC1)c1ccc(O)c(-c2cccc([N+](=O)[O-])c2)c1 (centres unmarked) [TCMDC-140882] | 10.62
51 | Cc1cccc(C)c1C1CCN(C2CCC(NC(=O)/C=C/c3ccccc3)CC2)CC1 (stereo not drawn) [TCMDC-132879] | -22.62
52 | CC(=O)Oc1c(C(=O)C2CCC(C(C)(C)C)CC2)c(OC(C)=O)c2ccccc2c1OC(C)=O (stereo not drawn) [TCMDC-138179] | 0.9625
53 | CCCCCCN1CCN(Cc2cccc(NC(=O)c3cc4ccccc4o3)c2)CC1 [TCMDC-134620] | -12.01
54 | Nc1ccc2[nH]cc(C3CCN(CC4CCC(NC(=O)/C=C/c5ccccc5Cl)CC4)CC3)c2n1 (centres unmarked) [TCMDC-140063] | 106.2
55 | CCCCOc1ccc(N2C(N)=NC(N)=NC2(C)C)cc1 [TCMDC-124279] | -11.62
56 | Cc1ccc2c(C3=CCN(CCCCC4(C)C(=O)Nc5ccccc54)CC3)c(C)[nH]c2c1 (stereo not drawn) [TCMDC-141006] | -63.83
57 | CC(=O)Nc1nc(-c2ccccc2)[nH]c1C(N)=O [TCMDC-131311] | -1.405
58 | O=C(N[C@@H](Cc1ccccc1)C(=O)NCc1cccc(C(F)(F)F)c1)c1ccc(O)c(-c2ccc(Cl)c(Cl)c2)c1 [TCMDC-140833] | 12.7
59 | O=C(Nc1ccc(Cl)c(C(F)(F)F)c1)c1ccc(Cl)c([N+](=O)[O-])c1 [TCMDC-125647] | -24.24
60 | CNCCNCc1cccc(-c2cccc(-c3nc4c(C)cccc4[nH]3)c2)c1 [TCMDC-132825] | 101.1
61 | N#Cc1ccc2[nH]cc(CN3CCC4(CC3)CN(CCNCc3ccccc3)C(=O)O4)c2c1 [TCMDC-136732] | -34.87
62 | CN1C(=O)C(=O)N(CCCCCON=C(N)N)C1=S [TCMDC-139249] | 12.53
63 | N#Cc1cc(C(=O)Nc2ccccc2)c(N)nc1SCC(=O)NC(c1ccccc1)c1cccs1 (centres unmarked) [TCMDC-124880] | -24.84
64 | CN1CCCN(Cc2ccc(-c3cccc(NC(=O)c4cccc(Cl)c4)c3)cc2)CC1 [TCMDC-132641] | 27.52
65 | CS(=O)(=O)NCCCNCc1cccc(-c2ccc(-c3nc4ccccc4[nH]3)s2)c1.O=C(O)C(F)(F)F [TCMDC-133088] | 4.156
66 | Cc1cccc(C)c1CNc1ccnc2cc(Br)ccc12 [TCMDC-132168] | -25.57
67 | Clc1ccc(-c2cnc3ccc(NCc4ccncc4)nn23)cc1 [TCMDC-136682] | 21.16
68 | O=C(Nc1cccc(CN2CCN(Cc3ccc(O)cc3)CC2)c1)c1cc2ccccc2s1 [TCMDC-134624] | 6.138
